An excerpt weighted towards active compounds, which were near 4.2% of everything screened.
VDR inh – Inhibitors of the vitamin D receptor (VDR): qHTS; Vitamin D3 receptor (Homo sapiens), P11473; VDR-SRC2-3 peptide fluorescence polarization, 2 h; Potency, µM, for the others: max response, negative = inhibition, actives largely listed as inhibitors; 0.93% of 400,000 active; AID 504847, 2011
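Fluorescence polarization assay measuring small-molecule disruption of VDR binding to the coregulator peptide SRC2-3. Compounds were pin-transferred (23 nl) into the reagent mix and incubated 2 h at room temperature before reading.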
PLK1 PBD inh – qHTS for Inhibitors of PLK1-PDB (polo-like kinase 1 - polo-box domain): Primary Screen. Serine/threonine-protein kinase PLK1 (Homo sapiens), P53350. Potency, µM, inactives show max response, negative = inhibition, actives largely listed as inhibitors. 2.8% of 360,000 active. Plk1 PBD binding of FITC phosphopeptide, fluorescence polarization; note: series mostly up to about 57 µM; nearly all actives have a fitted effect of over 65% in size
Target sequence (P53350 whole entry, looked up, the tested form may be a part): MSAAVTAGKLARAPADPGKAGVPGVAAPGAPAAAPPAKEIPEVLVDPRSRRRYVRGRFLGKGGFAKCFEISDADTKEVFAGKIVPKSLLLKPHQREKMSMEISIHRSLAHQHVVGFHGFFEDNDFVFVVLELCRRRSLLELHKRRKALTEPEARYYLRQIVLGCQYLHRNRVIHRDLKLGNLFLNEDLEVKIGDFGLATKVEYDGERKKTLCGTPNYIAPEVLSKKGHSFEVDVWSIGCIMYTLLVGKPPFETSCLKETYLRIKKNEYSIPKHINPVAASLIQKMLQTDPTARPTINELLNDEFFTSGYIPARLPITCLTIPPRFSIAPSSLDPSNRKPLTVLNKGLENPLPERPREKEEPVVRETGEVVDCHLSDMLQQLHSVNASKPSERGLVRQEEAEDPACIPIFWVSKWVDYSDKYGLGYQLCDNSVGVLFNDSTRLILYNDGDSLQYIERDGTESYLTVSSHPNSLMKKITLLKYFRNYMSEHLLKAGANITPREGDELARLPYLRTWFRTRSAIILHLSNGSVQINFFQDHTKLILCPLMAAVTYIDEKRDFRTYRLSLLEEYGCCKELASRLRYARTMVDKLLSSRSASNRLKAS
Sfp PPTase inh – qHTS Assay for Inhibitors of Bacillus subtilis Sfp phosphopantetheinyl transferase (PPTase) | 3.5% of 310,000 active | 4'-phosphopantetheinyl transferase ffp (Bacillus subtilis), Q9F4F7 | Biochemical Sfp PPTase activity, qHTS | Potency, µM, without a hit: largest response in the series, negative = inhibition, most hits filed as inhibitors;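 note: the enzyme is Sfp with the accession as filed and its product quenches rhodamine fluorescence; 0% = enzyme reaction without inhibitor and -100% = no enzyme wells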
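Buffer: 50 mM Hepes-Na pH 7.6, 10 mM MgCl2, 0.01% Nonidet P-40, 0.01% BSA. Enzyme 15 nM, pre-exposed to compound 15 min; substrates then added and fluorescence change tracked over 30 min.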
ALOX12 inh – Primary qHTS assay for inhibitors of human arachidonate 12S-lipoxygenase (ALOX12): Round 2 | purified 12hLO, xylenol orange hydroperoxide absorbance | Polyunsaturated fatty acid lipoxygenase ALOX12 (Homo sapiens), P18054 | 1.1% of 580,000 active | Potency, µM (series often up to 108 µM), without a hit: at the top dose activity change, negative = inhibition, hits mostly inhibitors
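Purified human 12hLO (150 nM final) in 25 mM Hepes, 0.01% Triton X-100, pH 7.0 was preincubated 15 min at room temperature with compound. Then 40 uM arachidonic acid was added, 30 min. Hydroperoxide was read by Fe-XO absorbance ratio 573/405 nm.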
Active calls of the source: *; ? = inconclusive; . = not tested or not shown; ! = not confirmed by another sample; [ ] = another dose, or the depositor's remark. Calls come from the whole dose curve; as a rule, active = well fitted curve in the direction sought with a large enough effect; inconclusive = small, poorly fitted or top-dose-only effect, or another doubt; inactive = no such curve, though single readings can be large; an effect the other way counts as inactive or inconclusive. Unless noted, % is set by controls: 0 for no effect and ±100 for the full control effect; potency is the fitted concentration of half-maximal effect.

SMILES | VDR inh | PLK1 PBD inh | Sfp PPTase inh | ALOX12 inh
N#Cc1c2c(c(=S)n(-c3ccccc3)c1N)CCCC2 | -17% | 2.7µM* | 32µM* | 5%
Cc1sc2nc(SCC(=O)NCc3ccco3)n(C)c(=O)c2c1C | -9% | -3% | 10% | 3%
Cc1ccc(Nc2nnc(SCC(=O)c3ccc(Br)s3)s2)c(C)c1 | 0% | 13% | 2% | ?
Cc1ccc2nc(/C(C#N)=C/c3ccc(O)c(O)c3)[nH]c2c1 | ? | ? | -25% | 7.1µM*
O=C(O)c1ccccc1Nc1ccc(CCc2ccc(Cl)c(Cl)c2)cc1 | 35µM* | . | 4% | .
Cc1cc(NC(=O)CSc2nc3c([nH]c4ccccc43)c(=O)n2-c2ccccc2)no1 | -5% | . | . | -20%
CCCCCCCC/C=C\CCCCCCCC(=O)NCCc1ccc(O)c(O)c1 | ? | 24µM* | 9% | 5.6µM*!
Clc1ccccc1N1CCN(Cc2ccco2)CC1 | -19% | -7% | -1% | 2%
O=C(Cc1ccsc1-c1ccccc1)NO | 10% | -1% | 6% | 16µM*
O=C(/C=C/Nc1ccccc1)c1ccccc1 | -6% | 2% | 1% | -1%
O=C(O)c1ccc(Cl)c(NC(=S)NC(=O)c2cccc(COc3ccccc3)c2)c1 | -10% | ? | -7% | -18%
O=C(CCS(=O)(=O)c1ccc(F)cc1)Nc1nc(-c2ccncc2)cs1 | ? | 12µM* | 13µM* | -26%
CN(Cc1ccc(C(F)(F)F)cc1)Cc1nc2c([nH]1)c(=O)n(C)c(=O)n2C | . | . | . | 50%
C/C(=N/OC(=O)c1ccc(C)cc1)c1ccc(N2C(=O)C3CCCCC3C2=O)cc1 (configuration not stated) | ? | 30µM* | -8% | 21%
Cc1cnc(SCCc2ccncc2)nc1C | . | . | 11µM* | .
Cc1ccc(S(=O)(=O)N2CCN(C(=O)c3nn(-c4ccccc4F)c(C)cc3=O)CC2)c(C)c1 | . | . | . | -38%
COc1ccc(C2=NOC(C(=O)Nc3cc(Br)ccc3O)C2)cc1OC (configuration not stated) | -3% | -6% | -7% | 10µM*
Cc1noc(C)c1-c1nc(N2CCOCC2)c2ccccc2n1 | -5% | . | -13% | 40µM*
O=[N+]([O-])c1cccc(NC(=S)N2CCN(c3ccccn3)CC2)c1 | -2% | -4% | 14% | 0%
CCc1nnc(N/N=C/c2ccccc2F)n1N | -7% | -1% | 50µM* | 0%
Cc1ccc(NC(=S)Nn2cnnc2)c(C)c1 | . | . | 40µM* | ?
O=C(NCc1cccnc1)c1ccc(Cl)c(S(=O)(=O)N2CCOCC2)c1 | -21% | 3% | 14% | 2%
COc1cc(/C=N/n2c(C)nnc2C)cc(OC)c1OC | 6% | -2% | 21% | 0%
CCc1nn(C(C)C(=O)NCc2ccc(Cl)cc2)c(=O)c2cc3occc3n12 (configuration not stated) | 18% | 1% | 8% | -1%
COc1cccc(Cn2cnc3c(NS(=O)(=O)c4cccc(Cl)c4Cl)c(C)c(C)cc32)c1 | 18% | -5% | 2% | 9%
SMILES | VDR inh | PLK1 PBD inh | Sfp PPTase inh | ALOX12 inh
O=C(CC1NCCc2ccccc21)Nc1ccccc1 (configuration not stated) | -3% | -8% | 1% | 11%
CCSc1n[nH]c(=S)s1 | 0% | -9% | -76% | 45µM*
Cc1nn(-c2ccc(F)cc2)c(C)c1[C@@H]1C=C[C@@H](NC(=O)CC(C)(C)CC(=O)O)C1 | . | . | . | 20µM*
COc1ccccc1CNc1ncccn1 | -4% | -16% | 79µM* | ?
CC(=O)N[C@H](CS)C(=O)O | 6% | . | -39% | .
COCCNC(=O)CSc1nnc(NC(=O)C2CC(=O)N(c3ccccc3OC)C2)s1 (configuration not stated) | -14% | ? | 50µM* | -5%
CC(C)(Cc1ccc(O)cc1)NC(=O)CC(=O)N/N=C/c1ccc(Cl)cc1 | -25% | -2% | 8% | 8.9µM*
CCOc1cc(CNc2ccc(O)cc2)cc(Br)c1OCc1ccccc1 | -17% | . | . | ?
CC[C@H](C)[C@H](NC(=O)[C@H](Cc1ccc(O)cc1)NC(=O)[C@@H]1CCCN1C(=O)[C@H](CCCN=C(N)N)NC(=O)[C@H](CCCN=C(N)N)NC(=O)[C@@H]1CCCN1C(=O)[C@H](CCCCN)NC(=O)[C@H](CC(N)=O)NC(=O)[C@H](CCC(N)=O)NC(=O)[C@H](Cc1ccc(O)cc1)NC(=O)[C@H](CC(C)C)NC(=O)[C@@H]1CCC(=O)N1)C(=O)N[C@@H](CC(C)C)C(=O)O | 12% | . | 15% | .
O=C(NCCc1ccccc1)c1nn(-c2ccccc2F)nc1CO | 14% | . | . | 0%
O=C(Nc1ccc(Oc2ccsc2C(=O)O)cc1)c1ccccc1F | -19% | -6% | 18% | 0%
CNC(=S)N/N=C/c1ccc(SC)cc1 | . | . | . | 14µM*
COCCNC(=O)C1(CCO)CCN(Cc2ccccc2)C1 (configuration not stated) | . | . | . | 54%
CCOc1ccc(CCNC(=O)c2cc(=O)c3ccccc3o2)cc1OCC | . | . | . | -1%
COc1ccc(CCC(=O)N[C@@H]2CN(c3ncccn3)C[C@H]2CN(C)C)cc1 | . | . | . | 13%
Cc1ccc(C)n1-c1sccc1C(=O)O | 31% | 3.8µM* | 50µM* | .
O=S(=O)(c1ccccc1)N1N=C(c2cccs2)CC1c1ccc(F)cc1 (configuration not stated) | -4% | 21µM* | 10% | 21%
COc1ccccc1C(=O)Nc1ccc2oc(-c3cccc4c(Br)cccc34)nc2c1 | -16% | . | . | 8%
C[C@@H]1CN(Cc2ccc3c(c2)CN(Cc2cccc(O)c2)CCO3)C[C@H](C)O1 | . | . | . | 2%
O=C(c1ccc(F)cc1)N1CCC(c2nn(-c3ccc(Cl)cc3)c(=O)[nH]2)CC1 | . | . | . | 35µM*
CC(NC(=O)COC(=O)C1=COCCO1)C12CC3CC(CC(C3)C1)C2 (configuration not stated) | -6% | ? | -2% | -14%
CCn1c(=O)cc(N2CCN(C(=O)c3ccco3)CC2)[nH]c1=O | -13% | -11% | ? | 4%
Cc1cc(C)cc(NC(=O)Cn2c(N3CCC(C)CC3)nc(C)cc2=O)c1 | . | . | . | -1%
Fc1ccccc1CSc1ccc(-c2cccs2)nn1 | . | . | . | 16%
NC(N)=NS(=O)(=O)c1ccc(NC(=S)NC(=O)c2ccc3c(c2)OCO3)cc1 | 1% | 24µM* | ? | -17%
SMILES | VDR inh | PLK1 PBD inh | Sfp PPTase inh | ALOX12 inh
CCOC(=O)/C(C#N)=C/c1cn(CCC(=O)O)nc1-c1ccccc1 | -29% | 30µM* | 11% | 2%
CCOC(=O)c1ccc(NC(=O)Cn2nc3c(cc2=O)CC(C)CC3)cc1 (configuration not stated) | . | . | . | -2%
O=C(CCCN1C(=O)S/C(=C/C=C/c2ccccc2)C1=O)Nc1ccc(C(=O)O)cc1 | 32µM* | 30µM* | 14% | -24%
O=C1c2ccccc2C(=O)N1Cc1ccco1 | -6% | -5% | 11% | 0%
Cc1nc(SCC(=O)Nc2nc3ccccc3s2)c(C#N)c(C)c1C | -6% | -17% | 50µM* | -8%
c1ccc(Cc2nnc3sc(-c4cccs4)nn23)cc1 | ? | 15µM* | 10% | -19%
COc1ccc(NS(=O)(=O)c2ccc(Br)cc2)cn1 | 8% | 1% | 8% | 7%
